# Bioassay records: PubChem BioAssay, National Center for Advancing Translational Sciences (NCATS)
# The list is not random: actives were taken first. Their share in the collection is about 14%.
# MARV entry inh: qHTS for inhibitors of binding or entry into cells for Marburg Virus; Marburg virus pseudotyped entry inhibition, cell reporter; Potency, µM (top dose mostly 37.8 µM), without a hit: top-dose activity change, negative = inhibition, most hits filed as inhibitors; 300,000 tested, 1.8% active; calls by dose curve; tested in HEK293 cells; note: potency is the fitted concentration of half-maximal effect
# LASV entry inh: qHTS for Inhibitors of binding or entry into cells for Lassa Virus; 300,000 tested, 1.2% active; Potency, µM (series often up to 37.9 µM), for the others: at the top dose activity change, negative = inhibition, usual class: inhibitors; Lassa virus pseudotype entry inhibition, cell reporter; AID 540256, 2011; calls by dose curve; tested in HEK293 cells; note: potency is the fitted concentration of half-maximal effect; nearly all actives have a fitted effect of over 50% in size
# HCMV inh: qHTS Assay for inhibitors of the human cytomegalovirus (HCMV) | HFF cells, HCMV-luciferase reporter, 72 h; active compounds read low | activity change, negative = inhibition, % at 57.5 µM | 410,000 tested, 4.5% active | AID 1259415, 2018; in the data active = activity change below about -60%; inconclusive = no clear call, values can overlap the other calls; inactive = above about -39%
#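 HFF cells seeded 16 h at 37C, treated with compounds, infected with luciferase-reporter HCMV at MOI 1 PFU/cell; luciferase read at 72 h post infection, normalized to buffer-only and Salinomycin controls.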
# Pf growth 96h: Primary qHTS for delayed death inhibitors of the malarial parasite plastid, 96 hour incubation. P. falciparum luciferase reporter growth, 96 h. Potency, µM (top dose mostly 28.7 µM), for the others: at the highest dose activity change, negative = inhibition, hits mostly inhibitors. 320,000 tested, 6.9% active; note: potency is the fitted concentration of half-maximal effect
#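 Plates of compound plus infected erythrocytes (2% hematocrit, 0.05% parasitemia final) incubate 96 hours, 37 C, 5% CO2. Detection reagent added; reduced luminescence from the parasites' luciferase reporter flags inhibition.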
# Pf growth 48h: Primary qHTS for delayed death inhibitors of the malarial parasite plastid, 48 hour incubation; Potency, µM (titrated, usually from 28.7 µM), for the others: at the top dose activity change, negative = inhibition, most hits filed as inhibitors; P. falciparum luciferase growth in erythrocytes, 48 h; 310,000 tested, 5.9% active; AID 504832, 2011; note: potency is the fitted concentration of half-maximal effect
#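 Cell-based growth assay: transgenic P. falciparum expressing firefly luciferase, cultured in red cells within RPMI 1640 containing 0.5% w/v Albumax, 24 mM bicarbonate and gentamycin. A drop in luciferase activity indicates inhibition.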
# HCV inhibitor: qHTS Assay for Inhibitors of Hepatitis C Virus (HCV); Huh7.5.1 HCVcc-Cre infection, luciferase reporter, 44 h; Potency, µM (highest dose often 41.8 µM), for inactives: at the top dose activity change, negative = inhibition, hits mostly inhibitors; 340,000 tested, 3.4% active; AID 651820, 2012; note: potency is the fitted concentration of half-maximal effect
#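 Cells seeded at 1,000/well and cultured 4 h, then compounds added followed by HCVcc-Cre virus (~0.5 moi). After 44 h further culture, luciferase substrate was added, plates held 15 min at room temperature, and luminescence read for 15 sec.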
# Starred values were filed as active, the others as inactive; ? = inconclusive; . = no result shown; ! = not active in a repeat; [ ] = remark or other dose. Unless noted, calls come from the whole dose curve; as a rule, active = well fitted inhibition curve with a large enough effect; inconclusive = small, poorly fitted or top-dose-only effect, or another doubt; inactive = no such curve, though single readings can be large or run the other way. % is set by controls: 0 for no effect and ±100 for the full control effect.
SMILES,MARV entry inh,LASV entry inh,HCMV inh,Pf growth 96h,Pf growth 48h,HCV inhibitor
Cc1ccc(C[n+]2cc(-c3ccc(Cl)cc3)n3c2CCC3)cc1,?,?,-61*,0.41µM*,1µM*,-25%
CCOC(=O)NC(=O)CSc1nc(C)cc(C)c1C#N,0%,-19%,87,9.3µM*,148%,-1%
Cc1[nH]c2ccc(F)cc2c1CCN(Cc1ccncc1)C(=S)Nc1cccc(F)c1,.,.,0,0%,?,-20%
O=C(c1cccc(C(F)(F)F)c1)N1CCc2c([nH]c3ccccc23)C1C(F)(F)F (stereo not drawn),?,-12%[46.1 µM],-27,12µM*,8.3µM*,-25%
COc1ccc(C(c2c(NC(=O)c3ccco3)sc(C)c2C)N2CCOCC2)cc1OC (stereo not drawn),.,.,-17,4.7µM*,2.6µM*,?
COC(=O)[C@]1(C#N)CC(=O)N([C@H](c2ccccc2)[C@H](O)c2ccccc2)[C@@H]1c1ccccc1,.,.,-10,.,.,.
COc1ccc(NC(=S)N(CCc2c(C)[nH]c3ccc(C)cc23)Cc2ccco2)cc1,?,?,8,?,-10%,?
c1nnc(NC2=NCCCCC2)s1,13%,-3%,47,5.9µM*,31%,7%
CC1CCCC(NC(=O)NC(=O)CCl)C1C (stereo not drawn),-8%,0%,-29,10µM*,0.033µM*,?
C#CCOCCOCCOCCNc1nc(N2CCOCC2)nc(N2CCN(C(=O)[C@H]([C@@H](C)CC)n3cc([C@@H](N)CC(C)C)nn3)CC2)n1,.,.,23,6.6µM*,?,-7%
CC(C)Cn1c([N+](=O)[O-])nc2c1c(=O)[nH]c(=O)n2C,?,7.1µM*,-103*,?,?,?
O=C(Nc1nc2n(n1)C(c1ccccc1)CC(c1ccc(Cl)cc1)N2)c1ccco1 (stereo not drawn),?,-12%,-15,?,13µM*,-6%
Cc1ccc(S(=O)(=O)N2CCN(Cc3ccccc3Cl)CC2)cc1,.,-20%[46.1 µM],7,.,.,.
NC1=NC[C@@H](Cc2ccc(O)cc2)N1CCCCC1CCCCC1,.,.,-36,1.2µM*,1.9µM*,20%
CCCC#Cc1cnc2c(c1)C(=O)N([C@H](C)CO)C[C@@H](C)[C@H](CN(C)S(=O)(=O)c1cccc(OC)c1)O2,.,.,-5,.,.,.
CCN(CC)C(=O)C1=C(C)N(CCC2=CCCCC2)C(=O)C(CC(=O)NCc2ccco2)C1 (stereo not drawn),.,.,16,.,.,.
O=C1CCC[C@H]2[C@@H](Cc3ccccc3)[C@@H](NS(=O)(=O)c3ccc(Cl)cc3)CC[C@]23CCCN13,.,.,-92*,.,.,.
Cc1cccc(CN2C(=O)c3ccccc3Sc3ccc(C(=O)NCCCN4CCOCC4)cc32)c1,.,-13%[46.1 µM],-64*!,?,?,-10%
CCC(OC(=O)c1ccco1)C(=O)NC1CCCC1 (stereo not drawn),6%[46.1 µM],1%[46.1 µM],81,3%,26%,3%
Clc1ccccc1Cn1nnc2c(Nc3ccccc3)ncnc21,-12%,?,-15,?,-8%,-2%
O=S(=O)(NCCN1CCOCC1)c1cc(Cl)c(Cl)cc1Cl,.,.,0,13µM*,-1%,4%
COc1ccc(NC(=O)Cc2csc(NC(=O)Nc3ccccc3OC)n2)cc1,.,.,-22,.,.,.
O=C(CSc1nnc(CNC(=O)c2ccco2)o1)Nc1ccc(Cl)cc1,.,.,0,10µM*,21%,22%
COc1ccc(C(=O)NCc2cccs2)cc1S(=O)(=O)N1CCOCC1,?,-20%,7,4.1µM*,?,15%
Clc1ccc2c(c1)c1cc(Cl)ccc1n2CN1CCOCC1,-22%,?,?,?,?,22µM*
COc1ccc(-n2ccn3c(CC(C)(C)CC(=O)O)nnc3c2=O)cc1,-16%[46.1 µM],0%[46.1 µM],2,.,.,.
O=C(O)C(CCCCN1C(=O)c2ccccc2C1=O)N1C(=O)c2ccccc2C1=O (stereo not drawn),5%,-4%,-1,10µM*,31%,-11%
CCCCCCN1C[C@H](O)[C@@H](n2cc(COC(=O)c3ccccc3)nn2)C[C@@H]1c1ccc(Cl)cc1,.,.,46,.,.,.
Cc1cc(C)cc(NC(=O)c2cccc(N3CCCS3(=O)=O)c2)c1,.,7%[46.1 µM],48,.,.,.
